Measured values from PubChem BioAssay (NCATS).
Inconclusive results are not listed. Activity calls are given as the source filed them. Calls come from the whole dose curve; as a rule, active = well fitted cell-killing curve with a large enough effect; inconclusive = small, poorly fitted or top-dose-only effect, or effect the other way; inactive = no such curve, though single readings can be large or run the other way.

Assay: Quantitative High-Throughput drug screen in 47 multiple myeloma cell lines against the NCATS MIPE library collection: MMM1_PLB cell viability assay (AID 1918976); note: nearly all actives have a fitted effect of over 35% in size
Settings: MMM1 myeloma cells viability, CellTiter-Glo, 48 h; series mostly up to 45.8 µM
Description: PI: Beverly A. Mock Ph.D.
Laboratory of Cancer Biology and Genetics,
Center for Cancer Research, National Cancer Institute,
National Institute of Health, Bethesda, Maryland
Drug resistance and disease progression are common in multiple myeloma (MM) patients, underscoring the need for new therapeutic combinations. […] We hypothesized that effective combinations would reduce MYC expression and enhance p16 activity. […] These preclinical data identify potentially useful drug combinations for evaluation in drug-resistant MM and reveal potential mechanisms of combined drug sensitivity.
Described herein is the primary MIPE qHTS used to cherrypick compounds. Validated compounds were then further tested for potential synergistic activiy.
[1] Peat TJ, Gaikwad SM, Dubois W, Gyabaah-Kessie N, Zhang S, Gorjifard S, Phyo Z, Andres M, Hughitt VK, Simpson RM, Miller MA, Girvin AT, Taylor A, Williams D, D'Antonio N, Zhang Y, Rajagopalan A, Flietner E, Wilson K, Zhang X, Shinn P, Klumpp-Thomas C, McKnight C, Itkin Z, Chen L, Kazandijian D, Zhang J, Michalowski AM, Simmons JK, Keats J, Thomas CJ, Mock BA. Drug combinations identified by high-throughput screening promote cell cycle transition and upregulate Smad pathways in myeloma. Cancer Lett. 2023 Aug 1;568:216284. doi: 10.1016/j.canlet.2023.216284. Epub 2023 Jun 24. PMID: 37356470; PMCID: PMC10408729.
SEQUENCE No. (e.g., 1, 2, 3, etc.); […] (e.g., Cells, Incubation, Reagent, etc.); VALUE and DESCRIPTION.
1; Cells; 5 uL; white, solid bottom 1536-well Greiner assay plate.
2; Compounds; 23 nL; Kalypsis pin tool (Wako USA) equipped with a 1536-well pin head to transfer to the assay plates.
3; Incubation; 48 hours; 37C incubation.
4; Reagent;5uL; CellTiter Glo (Promega).
5; Detector; 425V; Luminescence; Viewlux PerkinElmer.
NOTES (numbers refer to Sequence numbers above)
1. The cell-based screening methods employed in this study were like those previously published. Briefly, the corresponding myeloma cell lines were screened in 1,536-well plates with 500 cells, 5-uL per well for inhibition of cell viability (assessed by measuring ATP levels with CellTiterGlo).
2. NCATS MIPE 4.0 library of approved and investigational drugs were added using the Kalypsis pin tool. Wells treated with DMSO only for 100% viability and media only for 0% viability were used as controls.
3. The assay plates were covered and incubated for 48 hours in a 37C, 5% CO2 incubator with controlled humidity.
4. After 48 hours, CellTilter-GloTM luminescent substrate mix (Promega) reagent was added to the assay plate and plates we incubated for 5 min at room temperature.
5. Signal was measured as median relative luminescence units on a ViewLux (PerkinElmer) multiplate reader.
[1] Heske CM, Davis MI, Baumgart JT, Wilson K, Gormally MV, Chen L, Zhang X, Ceribelli M, Duveau DY, Guha R, Ferrer M, Arnaldez FI, Ji J, Tran HL, Zhang Y, Mendoza A, Helman LJ, Thomas CJ. Matrix Screen Identifies Synergistic Combination of PARP Inhibitors and Nicotinamide Phosphoribosyltransferase (NAMPT) Inhibitors in Ewing Sarcoma. Clin Cancer Res. 2017 Dec 1;23(23):7301-7311. doi: 10.1158/1078-0432.CCR-17-1121. Epub 2017 Sep 12. PMID: 28899971; PMCID: PMC6636827.
Potency is the fitted concentration of half-maximal effect.

SMILES	Potency
CNc1nccc(-c2cccnc2Oc2cc(C(=O)Nc3cccc(C(F)(F)F)c3)ccc2C)n1	18.7 µM (active)
O=C(O)c1ccc2c(c1)nc(Nc1cccc(Cl)c1)c1ccncc12	14.8 µM (active)
Nc1ccccc1NC(=O)c1ccc(CNC(=O)OCc2cccnc2)cc1	4.69 µM (active)
COc1cc2c(NC3CCN(C(C)C)CC3)nc(C3CCCCC3)nc2cc1OCCCN1CCCC1	6.62 µM (active)
COC(=O)[C@]12CCC(C)(C)C[C@@H]1[C@@H]1C(=O)C=C3[C@@]4(C)C=C(C#N)C(=O)C(C)(C)[C@@H]4CC[C@@]3(C)[C@]1(C)CC2	1.32 µM (active)
C[C@@H]1COC(Nc2ccc3ncnc(Nc4ccc(OCc5nccs5)c(Cl)c4)c3c2)=N1	23.5 µM (active)
COc1ccc(F)c(F)c1C(=O)c1cnc(NC2CCN(S(C)(=O)=O)CC2)nc1N	2.64 µM (active)
CCS(=O)(=O)c1cccc(-c2cc(C(=O)NC3CCN(C)CC3)c(C)c3[nH]c4ncc(C)cc4c23)c1	4.18 µM (active)
Nc1ncnc2c1c(-c1cnc3[nH]ccc3c1)nn2C1CCCC1	0.187 µM (active)
COc1cc2c(Oc3ccc(-c4cnc(Nc5ccc(F)cc5)n(C)c4=O)cc3F)ccnc2cc1OCCCN1CCOCC1	4.69 µM (active)
COc1ccc2c(c1)CC[C@@H](CN(C)CC(=O)O)[C@H]2c1ccccc1	14.8 µM (active)
Nc1ncnc2c1c(-c1cccc(OCc3ccccc3)c1)cn2C1CC(CN2CCCC2)C1 (stereo not given)	1.05 µM (active)
Cc1nc2cnc3ccc(C#Cc4cccnc4)cc3c2n1-c1ccc(C(C)(C)C#N)cc1	0.148 µM (active)
C[C@@H](Oc1cc(-n2cnc3ccc(CN4CCN(C)CC4)cc32)sc1C(N)=O)c1ccccc1C(F)(F)F	16.6 µM (active)
Cc1nc2ccc(CN(C)c3ccc(C(=O)N[C@@H](CCC(=O)O)C(=O)O)s3)cc2c(=O)[nH]1	5.9 µM (active)
C=C1C(=CC=C2CCCC3(C)[C@@H]([C@H](C)C=CC=CC(O)(CC)CC)CC[C@@H]23)C[C@@H](O)C[C@@H]1O (stereo not given in full)	20.9 µM (active)
CN(C)CC=CC(=O)Nc1cc2c(Nc3ccc(F)c(Cl)c3)ncnc2cc1O[C@H]1CCOC1	20.9 µM (active)
COc1cc2c(cc1-c1c(C)noc1C)ncc1[nH]c(=O)n([C@H](C)c3ccccn3)c12	7.43 µM (active)
Cn1cc(-c2ccncc2)c(-c2ccc(OCc3ccc4ccccc4n3)cc2)n1	2.96 µM (active)
NC1(Cc2ccc(Cl)cc2)CCN(c2ncnc3[nH]ccc23)CC1	0.526 µM (active)

SMILES	Potency
C=CC(=O)Nc1cc2c(Nc3ccc(F)c(Cl)c3)ncnc2cc1C#CC(C)(C)N1CCN(C)CC1	5.26 µM (active)
CCOc1cc2ncc(C#N)c(Nc3ccc(F)c(Cl)c3)c2cc1NC(=O)C=CCN(C)C	18.7 µM (active)
Cc1ccc(C(=O)Nc2ccc(CN3CCN(C)CC3)c(C(F)(F)F)c2)cc1C#Cc1cnc2cccnn12	7.43 µM (active)
CC(=O)Nc1sc2c(c1-c1nc3ccccc3s1)CNC2	14.8 µM (active)
COc1cc2ncnc(Nc3ccc(F)c(Cl)c3)c2cc1NC(=O)C=CCN1CCCCC1	18.7 µM (active)
CCn1nnc2c(N3CCOCC3)nc(-c3ccc(NC(=O)Nc4ccc(C(=O)N5CCN(C)CC5)cc4)cc3)nc21	0.0332 µM (active)
COc1ccc(-c2cc3c(C)nc(N)nc3n(C3CCC(OCCO)CC3)c2=O)cn1 (stereo not given)	0.0148 µM (active)
O=C(NCCCNc1nc(Nc2cccc(NC(=O)N3CCCC3)c2)ncc1I)c1cccs1	23.5 µM (active)
CCNC(=O)Nc1ccc2ncc(Nc3ccc(C)cc3)nc2n1	14.8 µM (active)
CCC[C@H](NC(=O)C(C#N)=Cc1cccc(Br)n1)c1ccccc1	2.96 µM (active)
Fc1cc(-c2cccc3ncc(-c4cnn(C5CCNCC5)c4)nc23)cc(F)c1CN1CCOCC1	23.5 µM (active)
Cc1nc(N)ncc1-c1nc(N2CCOCC2)c2sc(C(C)(C)O)cc2n1	0.148 µM (active)
COC(=O)c1ccc2c(C(=Nc3ccc(N(C)C(=O)CN4CCN(C)CC4)cc3)c3ccccc3)c(O)[nH]c2c1	7.43 µM (active)
CC(C)c1cnn2c(NCc3ccccc3)cc(N[C@@H](CO)[C@H](O)CO)nc12	0.332 µM (active)
C=CC(=O)Nc1cccc(Oc2nc(Nc3ccc(N4CCN(C)CC4)cc3)ncc2Cl)c1	23.5 µM (active)
CN(C)Cc1c(C(=O)NCCOc2ccc(C(=O)NO)cc2)oc2ccccc12	0.59 µM (active)
CC(C)(O)c1cc2nc(-c3cnc(N)nc3)nc(N3CCOCC3)c2s1	0.0469 µM (active)
CC(C)Nc1cc(C(F)(F)F)cc2nc(NC(=O)c3cccnc3)nn12	1.87 µM (active)
CN1CCN(c2ccc3nc(-c4c(N)c5c(F)cccc5[nH]c4=O)[nH]c3c2)CC1	20.9 µM (active)
CN1CCC(CNc2ccc3ncc(-c4cccc(OC(F)(F)F)c4)n3n2)CC1	18.7 µM (active)
